{"source": "PubChem BioAssay", "note": "Unmarked numbers belong to inactive results. Unless noted, how the calls were made is not given here.", "data": [{"target": "Homeobox protein Hox-A13 (Mus musculus) (UniProt Q62424)", "sequence (Q62424 whole entry, looked up)": "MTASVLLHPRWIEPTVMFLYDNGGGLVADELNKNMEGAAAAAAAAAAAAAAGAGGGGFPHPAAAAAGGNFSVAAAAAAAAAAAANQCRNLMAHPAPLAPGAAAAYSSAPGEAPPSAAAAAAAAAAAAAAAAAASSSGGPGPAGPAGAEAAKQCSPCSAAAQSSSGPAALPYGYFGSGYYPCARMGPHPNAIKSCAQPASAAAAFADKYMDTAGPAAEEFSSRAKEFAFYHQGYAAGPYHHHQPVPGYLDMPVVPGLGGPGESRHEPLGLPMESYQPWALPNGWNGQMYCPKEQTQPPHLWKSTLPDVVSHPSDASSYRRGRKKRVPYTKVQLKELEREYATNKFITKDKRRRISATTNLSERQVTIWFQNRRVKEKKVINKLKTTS", "assay": "inhibitors of HoxA13-DNA binding, primary screen, biochemical, fluorescence polarization, labeled oligonucleotide (AID 1185)", "conditions": "15 min, higher = more signal, called active from +8 up or from −8 down", "values": [{"compound": "COc1c(C)cc(-c2nc(-c3ccccc3)c3c(c2C)CO[Si]3(C(C)C)C(C)C)cc1C", "z-score": -0.848}, {"compound": "COc1ccc(CCNC(=O)[C@@]2(c3ccc([N+](=O)[O-])cc3)CC(=O)N(C3CCCCC3)[C@@H]2c2ccc(CO)cc2I)cc1", "z-score": -3.27}, {"compound": "COCCCNC(=O)[C@@]1(CCC(=O)OC(C)(C)C)N=C(c2ccc(OCCCO)cc2)O[C@H]1c1ccccc1", "z-score": -4.75}, {"compound": "COC(=O)C(CC#Cc1ccc2c(c1)[C@]1(C(=O)N2)[C@H](C(=O)N2CCCCCCC2)[C@H]2C(=O)O[C@H](c3ccccc3)[C@H](c3ccccc3)N2[C@@H]1c1ccc(OCCO)cc1)C(=O)OC", "z-score": -6.85}, {"compound": "CN(C)CCCC[C@@H]1NC(=O)[C@H]2C[C@@H](C(=O)NCCCCCCNC(=O)CS)[C@@H](c3cccc(OCCO)c3)N2C1=O", "z-score": -1.91}, {"compound": "CCCCC(=C=CC[C@@H](O)c1ccccc1OCCO)C[C@@H](O)c1ccccn1", "z-score": -5.1}, {"compound": "O=C(N1CCOCC1)[C@]1(CCS(=O)(=O)c2ccccc2)N=C(c2ccc(OCCCO)cc2)O[C@@H]1c1ccccc1", "z-score": -4.54}, {"compound": "[N-]=[N+]=NCc1ccccc1C[C@@]1(C(N)=O)N=C(c2ccc(OCCCO)cc2)O[C@@H]1c1ccccc1N=[N+]=[N-]", "z-score": -4.99}, {"compound": "CC[C@@H]1C=C(C(=O)O)[C@H](c2cccc(Cl)c2)N1S(=O)(=O)c1ccc(C)cc1", "z-score": -3.71}, {"compound": "CN1C(=O)C2C(C1=O)C1C=C(CCCO)C2C(C2CC2)N1C", "note": "(stereo unspecified)", "z-score": -6.6}, {"compound": "COCCOC(=O)N1C(=O)[C@@]2(c3cc(C#CC4=CCCCC4)ccc31)[C@H](C(=O)N1CCCCCCC1)[C@H]1C(=O)O[C@H](c3ccccc3)[C@H](c3ccccc3)N1[C@@H]2c1ccccc1OCCO", "z-score": 3.21}, {"compound": "CC[C@@H](O[Si](C#C[Si](C(C)C)(C(C)C)C(C)C)(C(C)C)C(C)C)c1cn([C@H](CO)Cc2ccccc2)nn1", "z-score": -1.31}]}, {"system": "not listed separately", "assay": "inhibitors of hydroxyurea-induced Chk1 phosphorylation, primary screen, imaging, HeLa, phospho-Chk1 antibody, percent positive cells (AID 1186)", "conditions": "hydroxyurea-induced phospho-Chk1 immunofluorescence imaging, higher = more signal", "values": [{"compound": "C=CC[C@H](O)c1ccc(O)c(F)c1", "z-score": -0.316}, {"compound": "COc1ccc([Si](C)(C)[C@@H]2[C@@H](CC(=O)N3Cc4ccccc4C[C@H]3CO)O[C@]3(C(=O)N(Cc4ccc(I)cc4)c4ccccc43)[C@H]2C)cc1", "z-score": -0.67}, {"compound": "C=C(C(=O)CC[C@@H](OC(=O)c1ccccc1-c1ccccc1C(=O)O)c1ccc(CO)o1)C(C)C", "z-score": 0.762}, {"compound": "CC1CC/C=C\\[C@H]2OC34C=CCN(C(C)C)C(=O)[C@H]3N(C(C)CO)C(=O)[C@@H]4C2C(=O)O1", "note": "(stereo partly specified)", "z-score": -0.829}, {"compound": "O=C1O[C@H](c2ccccc2)[C@H](c2ccccc2)N2[C@H]1[C@@H](C(=O)O)[C@]1(C(=O)Nc3ccccc31)[C@H]2c1ccc(OCCO)cc1", "z-score": 0.618}, {"compound": "COc1ccc([Si](C)(C)[C@H]2[C@H](CC(=O)N(CCO)Cc3ccccc3)O[C@@]3(C(=O)N(Cc4ccc(N5C(=O)c6cccc7cccc5c67)cc4)c4ccccc43)[C@@H]2C)cc1", "z-score": -0.664}, {"compound": "CC(C)c1ccc(NN2C(C(O)C3CCCCC3)C=CC3C(=O)N(c4ccccc4)C(=O)C32)cc1", "note": "(stereo unspecified)", "z-score": 0.333}, {"compound": "CC(C)N1C(=O)[C@@]2(Cc3ccccc31)c1ccccc1C(=O)N(Cc1ccccc1C(F)(F)F)[C@H]2c1ccc(CO)cc1", "z-score": 0.0153}, {"compound": "C=C(C(=O)CC[C@@H](OC(=O)c1ccccc1-c1ccccc1C(=O)O)c1ccc(OCCO)cc1)C(C)C", "z-score": 0.468}, {"compound": "C=C(CCCC)/C(=C/C[C@@H](OC(C)=O)c1ccc(OCCO)cc1)c1cc(C(=O)OC)ccc1OC", "z-score": 0.526}, {"compound": "C=CCOC(=O)[C@H]1[C@@H]2C(=O)O[C@@H](c3ccccc3)[C@@H](c3ccccc3)N2[C@@H](c2ccc(OCCOC(=O)[C@H]3C[C@H]4C(=O)NCC(=O)N4[C@H]3c3ccc(O)cc3)cc2)[C@]12C(=O)Nc1ccccc12", "z-score": -0.374}, {"compound": "C=C(C(=O)CC[C@@H](OC(=O)c1ccccc1-c1ccccc1C(=O)O)c1cccc(OCCO)c1)C(C)C", "z-score": -0.0826}, {"compound": "COC(=O)C(CC#Cc1ccc2c(c1)[C@]1(C(=O)N2)[C@H](C(=O)NC[C@H](O)c2ccccc2)[C@H]2C(=O)O[C@H](c3ccccc3)[C@H](c3ccccc3)N2[C@@H]1c1ccc(O)cc1)C(=O)OC", "z-score": 0.288}, {"compound": "O=C1C2C=CC(C(O)C3CCCCC3)N(Nc3ccccc3F)C2C(=O)N1c1ccccc1", "note": "(stereo unspecified)", "z-score": 0.0253}]}]}
